These results are taken from PubChem BioAssay (NCI).

About 83,000 compounds went through this panel and 20% of them were active in at least one assay; those are over-represented in the sample as a whole.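 Cells were grown in 96-well plates and exposed to the test compound at a single concentration for 48 hours; results are reported as percent growth, with values below 10 considered active.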 Unmarked numbers belong to inactive results. The source made the active and inactive calls.

Test systems include NCI-H23 lung; NCI-H226 lung; NCI-H322M lung; HOP-62 NSCLC; NCI-H460 lung; HOP-92 NSCLC; NCI-H522 lung; A549/ATCC NSCLC; 786-0 renal; COLO 205 colon; DU-145 prostate; K-562 leukemia; MALME-3M melanoma; MDA-MB-231 breast; RXF 393 renal; SF-268 CNS; SF-295 CNS; SF-539 CNS; UACC-257 melanoma; M14 melanoma.
Assay in all cases: NCI-60 one-dose screen, 48 h (100 = growth as untreated, 0 = no growth, -100 = all killed)
Settings in all cases: 10 µM unless noted

In the case of `C=C(OC(C)=O)c1ccccc1`, the growth was 97.1% with NCI-H23 lung; 107% in the assay on NCI-H226 lung; 113% with NCI-H322M lung; 85.5% in the assay on HOP-62 NSCLC; 102% in the assay with NCI-H460 lung; 87.5% with HOP-92 NSCLC. The growth in the assay with NCI-H522 lung is 88.5%; with A549/ATCC NSCLC, 86.7%; in the assay on 786-0 renal, 104%; in the assay with COLO 205 colon, 109%; in the assay on DU-145 prostate it was 113%; with K-562 leukemia, 83%. Moreover, the growth with MALME-3M melanoma was 108%; in the assay on MDA-MB-231 breast it was 103%; in the assay with RXF 393 renal, 113%; in the assay with SF-268 CNS, 102%; with SF-295 CNS it was 105%; with SF-539 CNS, 108%. Also, the growth with UACC-257 melanoma was 83.7%; with M14 melanoma, 97.3%.

On to `COC1C(=O)CCC2(CO2)C1(O)C1(C)OC1CCC(C)C` (stereo not given), for which the growth with NCI-H23 lung was 69.5%; with NCI-H226 lung it was 85.2%; with NCI-H322M lung it was 76.8%; with HOP-62 NSCLC, 71.5%; with NCI-H460 lung, 20.5%; in the assay with HOP-92 NSCLC, 67.5%. The growth in the assay with NCI-H522 lung was 62.8%; in the assay on A549/ATCC NSCLC it was 56.2%; in the assay with 786-0 renal, 81.2%; in the assay with COLO 205 colon it was 65.9%; in the assay with DU-145 prostate it was 48.7%; in the assay on K-562 leukemia it was 47.6%. Also, the growth is 103% with MALME-3M melanoma; 107% in the assay on MDA-MB-231 breast; 69.5% with RXF 393 renal; 74.6% with SF-268 CNS; 72.9% with SF-295 CNS; 88% with SF-539 CNS. The growth was 39.9% in the assay on UACC-257 melanoma and 56.5% in the assay on M14 melanoma.

On to `CC(C)N(C(=O)c1ccccc1)C(C)C`, for which the growth in the assay with NCI-H23 lung is 106%; in the assay with NCI-H226 lung, 93.6%; in the assay on NCI-H322M lung, 114%; in the assay on HOP-62 NSCLC it was 109%; with NCI-H460 lung it was 106%; in the assay on HOP-92 NSCLC it was 97.8%. Moreover, the growth in the assay with NCI-H522 lung is 101%; with A549/ATCC NSCLC it was 98.8%; in the assay on 786-0 renal, 106%; with COLO 205 colon, 114%; in the assay on DU-145 prostate, 117%; in the assay on K-562 leukemia, 103%. The growth in the assay with MALME-3M melanoma was 114%; in the assay on MDA-MB-231 breast, 119%; with RXF 393 renal, 106%; in the assay with SF-268 CNS, 105%; in the assay on SF-295 CNS, 105%; in the assay on SF-539 CNS, 98.3%. Besides, the growth in the assay with UACC-257 melanoma is 104%; with M14 melanoma, 97%.

Consider `N#CC1(O)CCCCC1`, for which the growth is 114% in the assay on NCI-H23 lung; 100% with NCI-H226 lung; 97.8% with NCI-H322M lung; 95.2% in the assay with HOP-62 NSCLC; 107% in the assay on NCI-H460 lung; 96.5% with HOP-92 NSCLC. Further, the growth in the assay with NCI-H522 lung was 88.6%; with A549/ATCC NSCLC, 92.1%; in the assay on 786-0 renal it was 105%; in the assay on COLO 205 colon, 109%; in the assay on DU-145 prostate, 103%; with K-562 leukemia, 102%. In addition, the growth is 104% with MALME-3M melanoma; 118% in the assay with MDA-MB-231 breast; 110% in the assay on RXF 393 renal; 98.5% in the assay with SF-268 CNS; 103% with SF-295 CNS; 105% with SF-539 CNS. In addition, the growth with UACC-257 melanoma was 90.2%; in the assay with M14 melanoma it was 95.7%.

As for `CC(=O)c1ccc(C)cc1`, the growth in the assay on NCI-H23 lung was 104%; in the assay with NCI-H226 lung, 102%; in the assay with NCI-H322M lung, 90%; with HOP-62 NSCLC, 107%; in the assay with NCI-H460 lung, 106%; in the assay on HOP-92 NSCLC it was 88.3%. The growth with NCI-H522 lung was 103%; in the assay with A549/ATCC NSCLC, 114%; with 786-0 renal, 120%; in the assay on COLO 205 colon, 116%; in the assay with DU-145 prostate it was 114%; in the assay on K-562 leukemia, 114%. Also, the growth in the assay on MALME-3M melanoma was 90.8%; in the assay with MDA-MB-231 breast it was 114%; in the assay with RXF 393 renal, 97.6%; in the assay on SF-268 CNS, 107%; in the assay on SF-295 CNS, 109%; in the assay with SF-539 CNS, 114%. Moreover, the growth was 92% with UACC-257 melanoma and 107% in the assay on M14 melanoma.

Take `COC1(OC)C2(Cl)C(Cl)=C(Cl)C1(Cl)C1COCC12` (stereo not given): the growth in the assay on NCI-H23 lung was 109%; in the assay with NCI-H226 lung it was 93.6%; with NCI-H322M lung, 104%; in the assay with HOP-62 NSCLC, 96.5%; in the assay on NCI-H460 lung it was 86.8%; in the assay with HOP-92 NSCLC, 105%. Also, the growth in the assay on NCI-H522 lung is 79.5%; in the assay on A549/ATCC NSCLC, 64%; in the assay on 786-0 renal, 104%; in the assay on COLO 205 colon, 113%; with DU-145 prostate it was 102%; in the assay on K-562 leukemia, 97.3%. Further, the growth was 110% in the assay on MALME-3M melanoma; 105% in the assay on MDA-MB-231 breast; 103% with RXF 393 renal; 108% with SF-268 CNS; 102% with SF-295 CNS; 109% with SF-539 CNS. In addition, the growth with UACC-257 melanoma is 63.3%; with M14 melanoma, 100%.

Turning to `O=C(O)Cc1cccc2ccccc12`, the growth was 121% with NCI-H23 lung; 117% in the assay on NCI-H226 lung; 105% in the assay on NCI-H322M lung; 106% in the assay on HOP-62 NSCLC; 109% with NCI-H460 lung; 103% in the assay with HOP-92 NSCLC. The growth in the assay on NCI-H522 lung is 95.7%; in the assay on A549/ATCC NSCLC, 99.8%; in the assay on 786-0 renal it was 111%; in the assay on COLO 205 colon it was 113%; in the assay with DU-145 prostate, 115%; in the assay with K-562 leukemia, 96.4%. Also, the growth in the assay with MALME-3M melanoma was 116%; with MDA-MB-231 breast it was 123%; in the assay on RXF 393 renal, 117%; in the assay on SF-268 CNS, 109%; in the assay on SF-295 CNS, 110%; in the assay on SF-539 CNS, 108%. For the same compound, the results for the growth in the assay with UACC-257 melanoma and in the assay with M14 melanoma were 90.4% and 103%, respectively.

In the case of `NC(=O)c1cc2c3ccccc3ccn2c1-c1ccccc1`, the growth in the assay on NCI-H23 lung was 18.7%; in the assay on NCI-H226 lung, 23.3%; with NCI-H322M lung it was 46.3%; in the assay on HOP-62 NSCLC, 24.3%; in the assay with NCI-H460 lung, 0.187% (active); in the assay on HOP-92 NSCLC, 32.7%. The growth in the assay with NCI-H522 lung was 53.1%; in the assay with A549/ATCC NSCLC it was 22.8%; with 786-0 renal it was 17.4%; in the assay on COLO 205 colon, -13.2% (active); in the assay with DU-145 prostate, 5.57% (active); in the assay with K-562 leukemia it was 4.64% (active). In addition, the growth in the assay with MALME-3M melanoma was 86%; with MDA-MB-231 breast, 29.3%; in the assay with RXF 393 renal, 25.5%; with SF-268 CNS, 22%; in the assay with SF-295 CNS, 4.09% (active); with SF-539 CNS, -19.7% (active). In addition, the growth with UACC-257 melanoma is 64.9%; with M14 melanoma, 11.3%.
